NS1 inh – influenza NS1 inhibition; Potency, µM (doses to about 46.1 µM); 270,000 compounds, 0.4% hits; calls by dose curve; also: actives are rising curves; nearly all actives have a fitted effect of over 50% in size
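Growth recovery, yeast-based: influenza A NS1 expressed in S. cerevisiae causes slow growth, and suppressors are detected by OD600. The parent strain without NS1 is used as positive control.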
Cruzain inh Det – blocks cruzain activity in presence of Triton detergent | 200,000 compounds, 0.43% hits | P25779 | purified cruzain, Z-FR-AMC fluorescence, 0.01% Triton | Potency, µM, most hits filed as inhibitors; also: nearly all actives have a fitted effect of over 40% in size
Target sequence (P25779 123-467 limits assumed): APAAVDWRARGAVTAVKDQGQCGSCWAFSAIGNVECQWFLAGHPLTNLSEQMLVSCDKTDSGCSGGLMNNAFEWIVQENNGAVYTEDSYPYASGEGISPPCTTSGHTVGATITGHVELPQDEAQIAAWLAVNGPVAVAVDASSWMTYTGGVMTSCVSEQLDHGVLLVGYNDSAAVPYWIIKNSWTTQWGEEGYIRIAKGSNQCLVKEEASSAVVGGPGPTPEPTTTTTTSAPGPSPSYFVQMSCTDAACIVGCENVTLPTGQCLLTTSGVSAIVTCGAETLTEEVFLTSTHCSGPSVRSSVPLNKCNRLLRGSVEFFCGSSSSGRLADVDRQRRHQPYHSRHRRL
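Detergent-containing run (0.01% Triton X-100) in acetate buffer pH 5.5 with 5 mM DTT: enzyme at 1.5 nM final, 15 min compound preincubation at room temperature, then 2 uM Z-FR-AMC substrate. Activity taken as 60 s fluorescence increase at 360/450 nm.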
Cruzain noTriton – cruzain (T. cruzi) inhibition without detergent. P25779. purified cruzain, Z-FR-AMC fluorescence, no detergent. Potency, µM, actives largely listed as inhibitors. 200,000 compounds, 2.3% hits. AID 1476; also: nearly all actives have a fitted effect of over 40% in size
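Purified cruzain at 1.5 nM, pre-incubated 15 min with compound at room temperature in 100 mM sodium acetate pH 5.5, 5 mM DTT, 0.00005% Triton X-100. Reaction started with 2 uM Z-FR-AMC; AMC fluorescence increase over 60 s gives rate.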
Of the large screens only hits and unclear results are named; the others gave an inactive call. Only a selection was taken, and hits are over-represented in it overall. Unless noted, calls follow the shape of the dose curve; as a rule, active = well fitted curve in the direction sought with a large enough effect; inconclusive = small, poorly fitted or top-dose-only effect, or another doubt; inactive = no such curve, though single readings can be large; an effect the other way counts as inactive or inconclusive.

O=C(Nc1nc(-c2ccccc2)cs1)C1CCCCN1S(=O)(=O)c1ccc(Cl)cc1 (configuration not stated)	Cruzain noTriton inconclusive
O=C1CN(C(=O)COc2ccc(Cl)cc2)C(c2ccc(F)cc2)c2cc(Br)ccc2N1 (configuration not stated)	Cruzain noTriton inconclusive (no result: NS1 inh)
COc1cc(N=c2ssnc2Cl)cc(OC)c1	Cruzain noTriton 16µM
COc1cc(OC)cc(-n2c(=O)c3ccccc3n(CC(=O)NCCc3ccc(OC)c(OC)c3)c2=O)c1	none (no result: NS1 inh)
CC(=O)NCCNc1nc(-c2cccnc2)nc2ccccc12	none (no result: NS1 inh)
Cc1cc(NC(=O)COC(=O)[C@H](Cc2c[nH]c3ccccc23)NC(=O)c2ccc(F)cc2)no1	Cruzain inh Det 14.1µM, Cruzain noTriton inconclusive
ClC=CCl	none (no result: NS1 inh)
Cc1ccc(S(=O)(=O)CC(=O)Nc2nc3ccccc3s2)cc1	none (no result: Cruzain inh Det, Cruzain noTriton)
O=C(CCC(=O)OCC(=O)c1ccc(-c2ccccc2)cc1)Nc1cccc(Cl)c1	Cruzain noTriton 25.1µM
COC(=O)c1nnc(C(=O)NCc2ccccc2)c2[nH]c3ccccc3c12	none (no result: NS1 inh)
CC(C)CCn1c(SCC(=O)N2CC(=O)Nc3ccccc32)nc2scc(-c3cccs3)c2c1=O	Cruzain noTriton 12.6µM
CCOc1ccc(NC(=O)CCS(=O)(=O)c2ccc3nc(C)sc3c2)cc1	none (no result: NS1 inh)
Cc1ccccc1CS(=O)(=O)c1nnc([C@H](Cc2ccccc2)NC(=O)OC(C)(C)C)o1	Cruzain inh Det 14µM, Cruzain noTriton inconclusive
CC(C)n1cc(/C=N/Nc2ccc(Cl)c(C(=O)O)c2)c2ccccc21	none (no result: Cruzain inh Det, Cruzain noTriton)
C[C@@H]1C[C@@H]([C@@H](C)CC2CC(=O)NC(=O)C2)C(=O)[C@@H](C)C1	none (no result: NS1 inh)
Cc1ccc([N+](=O)[O-])cc1NC(=O)c1ccc(C(C)(C)C)cc1	none
O=c1oc(-c2cccs2)nc2sc3c(c12)CCC3	Cruzain noTriton 12.6µM
O=C(c1cn(-c2ccccc2)nc1-c1ccccc1)n1nnc2ccccc21	Cruzain noTriton inconclusive
CCOc1ccccc1CNC(=O)CCc1c(C)nn(-c2ccc(N3CCCCC3)nn2)c1C	none (no result: NS1 inh)
CC(C)Cc1ccc(C(C)C(=O)Nc2nccs2)cc1 (configuration not stated)	Cruzain noTriton 25µM
Cc1cc(C(=O)NCCc2ccc(Cl)cc2)c2c(C)nn(-c3ccccc3)c2n1	none (no result: NS1 inh)
Nc1ccn([C@H]2O[C@@H](COP(=O)(O)O)[C@@H](O)[C@H]2O)c(=O)n1	none
COc1cc(Cl)c(C)cc1NC(=O)CSc1nc2c(c(=O)[nH]1)CCCC2	none (no result: NS1 inh)
CC(=O)Nc1ccc(Nc2ccc3cc(S(=O)(=O)N4CCCCC4)ccc3n2)cc1	none (no result: NS1 inh)
CSc1ncnc2c1ncn2C1OC(CO)C(O)C1O (configuration not stated)	none (no result: NS1 inh)
Cc1ccc(NC(=O)Cn2c(-c3nonc3N)nc3ccccc32)cc1Cl	Cruzain noTriton 7.94µM (no result: NS1 inh)
COc1cc(NC(=O)CN2C(=O)CN(C)C(=O)c3ccccc32)cc(OC)c1OC	none (no result: NS1 inh)
Cc1nc2c(-c3ccc(F)cc3)c(C)nn2c(C)c1CCC(=O)N1CCN(c2ccccc2)CC1	Cruzain noTriton inconclusive
CCc1c(C)nc2nncn2c1Nc1cccc(C)c1	none (no result: NS1 inh)
Cc1ccc(N(Cc2ccccc2)Cc2ccccc2)cc1	none
O=C(CSc1nc(Cc2ccccc2)nc2ccccc12)Nc1nc2c(s1)CCCC2	Cruzain noTriton 25.1µM
COc1ccc(C(=O)Nc2ccc3nc(SCC(=O)N4CCc5ccccc54)sc3c2)cc1	none (no result: NS1 inh)
CCOCCCn1c(SCC(=O)NCc2ccco2)nc2c(sc3ccccc32)c1=O	none
COc1cc(/C=N/NC(N)=O)cc(Br)c1OCc1ccccc1C	Cruzain noTriton 20µM
CN(C)S(=O)(=O)c1cccc(NC(=O)c2cc(-c3cccs3)nc3ccccc23)c1	Cruzain noTriton 15.8µM
O=C(O)CBr	none (no result: NS1 inh)
CCOC(=O)c1c(-c2ccc(C)cc2)csc1NC1=NS(=O)(=O)c2ccccc21	Cruzain noTriton 7.9µM
Cc1ccc(N=C2NC(=O)/C(=C\c3cccs3)S2)cc1C	Cruzain noTriton 25.1µM
Cc1cccc(N2CCN(C(=O)c3ccc4c(c3)N(Cc3ccccc3)C(=O)c3ccccc3S4(=O)=O)CC2C)c1 (configuration not stated)	none (no result: NS1 inh)
Cc1nnc(SCC(=O)N2CC(=O)Nc3ccccc32)n1C	none
C[C@H]1[C@H](C)CC[C@]2(C(=O)O)CC[C@]3(C)C(=CC[C@H]4[C@]3(C)C[C@@H](O)C3[C@](C)(CO)[C@H](O)[C@@H](O)C[C@]34C)[C@H]12 (some centres not stated)	NS1 inh inconclusive, Cruzain noTriton inconclusive
Cc1cccc(C(C)C)c1NC(=O)c1ccc2c(c1)CCN2S(C)(=O)=O	none (no result: NS1 inh)
O=C1c2ccccc2C(=O)N1CCCCN1CCN(CCCCN2C(=O)c3ccccc3C2=O)CC1	none (no result: Cruzain inh Det, Cruzain noTriton)
CCCc1cc(=O)oc2c(CN3CCCC3)c(O)c(Cl)cc12	Cruzain inh Det 31.6µM, Cruzain noTriton inconclusive
COC(=O)c1c(-c2ccc(C)cc2)csc1NC(=S)NC(=O)c1ccc(F)cc1	Cruzain noTriton 13µM
CCC1=C2CC[C@H]3C(=O)N(c4ccccc4)C(=O)[C@H]3[C@H]2[C@@]2(Cc3ccccc3)C(=NCCOC)OC(=O)N2C1=O	Cruzain noTriton inconclusive (no result: NS1 inh)
Cn1c(=O)c2c(nc(N/N=C/c3ccc(OC(=O)c4ccco4)cc3)n2Cc2ccc(F)cc2)n(C)c1=O	Cruzain noTriton inconclusive
CCCCC(=O)O[C@]1(C(=O)CO)[C@H](C)C[C@H]2[C@@H]3CCC4=CC(=O)C=C[C@]4(C)[C@@]3(F)[C@@H](O)C[C@@]21C	Cruzain noTriton inconclusive (no result: NS1 inh)
Cc1ccc(NC(=O)Cc2coc3c(C)c(C)ccc23)c(C)c1	none (no result: NS1 inh)
O=C1CC2(CCCC2)CC(=O)N1CCNC[C@H]1COc2ccccc2O1	none (no result: NS1 inh)
COc1ccc(-c2cc3ccccc3oc2=O)cc1NC(=O)c1ccc(Br)o1	Cruzain noTriton 25.1µM
O=CNc1ncn[nH]1	none
Cc1cc(Oc2ccc(-c3nnc(-c4ccccc4)o3)cc2[N+](=O)[O-])ccc1Cl	Cruzain noTriton 12.6µM
Cc1ccc(C(=O)NNC(=O)CSc2nnc3c(n2)[nH]c2ccc(C)cc23)cc1	Cruzain noTriton inconclusive
COC(=O)c1sccc1NC(=O)c1cc(-c2ccc(C)cc2)nc2ccccc12	Cruzain noTriton inconclusive
O=C(NCCOc1ccccc1)O[C@@H]1C(=O)c2cc(Br)ccc2O[C@H]1c1ccc2c(c1)OCO2	none (no result: NS1 inh)
Cc1cccc(CCNc2nc3ccccc3n3nnnc23)c1	none
Oc1ccccc1C1=NN(c2ccccc2)C(c2ccc(F)cc2)C1 (configuration not stated)	none (no result: Cruzain inh Det, Cruzain noTriton)
Cc1cc(C(=O)N/N=C/c2ccc3c(c2)OCO3)c(C)n1-c1ccc(F)cc1	none (no result: Cruzain inh Det, Cruzain noTriton)
O=C(Nc1ccc2nc(SCC(=O)N3CCCc4ccccc43)sc2c1)c1cccc(Cl)c1	Cruzain noTriton 6.3µM (no result: NS1 inh)
C=CCc1ccccc1OCCSc1nc(-c2ccc(C(C)(C)C)cc2)nc2cc(=O)[nH]n12	Cruzain noTriton 3.98µM (no result: NS1 inh)
COc1ccccc1/C=C/C(=O)NC(=S)Nc1ccc(S(=O)(=O)N(C)c2ccccc2)cc1	Cruzain noTriton 4µM
C[C@@H]1O[C@@H](O)[C@@H](O)[C@H](O)[C@H]1O	none
Cc1ccc(-c2nc3ccccc3[nH]2)cc1NC(=O)c1ccc2c(c1)OCO2	Cruzain noTriton inconclusive
